Measured values taken from PubChem BioAssay (NCI).
About 79,000 compounds went through this panel and 15% of them were active in at least one assay; those are over-represented in the sample as a whole. No stated cut-off is given here; in the data, active means growth inhibition above about 70%; inactive means the rest.

How the values were obtained:
[1] = NCI Yeast Anticancer Drug Screen. Data for the rad50 strain (AID 155);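 further: 0% = growth of vehicle-only cultures of the same strain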; settings: S. cerevisiae rad50 strain growth inhibition; at 50.0 µM; hits give high values
Procedure, shortened: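 Readout: growth inhibition relative to vehicle-treated cultures. Compound exposure was carried out in a genetically defined yeast strain deficient in DNA damage repair.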

[2] = NCI Yeast Anticancer Drug Screen. Data for the mec2-1 strain (AID 157); settings: S. cerevisiae mec2-1 strain, at 50.0 µM, hits give high values
Procedure, shortened: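 mec2-1 yeast strain, carrying an alteration in DNA damage repair or cell cycle control, was exposed to compounds; growth inhibition was measured relative to vehicle-treated controls.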

[3] = NCI Yeast Anticancer Drug Screen. Data for the sgs1 mgt1 strain (AID 161);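 further: 0% = growth of cultures given vehicle only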; settings: S. cerevisiae sgs1 mgt1 strain, at 50.0 µM, hits give high values
Procedure, shortened: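 Compounds are added to genetically altered yeast, and growth is compared with cultures given vehicle alone to give percent inhibition.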

[4] = NCI Yeast Anticancer Drug Screen. Data for the cln2 rad14 strain (AID 165);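 further: 0% = growth equal to vehicle treated cultures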; settings: S. cerevisiae cln2 rad14 strain, at 50.0 µM, hits give high values
Procedure, shortened: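 Yeast carrying cln2 and rad14 alterations (cell cycle control and DNA damage repair) were exposed to compounds. Growth inhibition was measured against vehicle-treated controls.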

[5] = NCI Yeast Anticancer Drug Screen. Data for the bub3 strain (AID 167); settings: S. cerevisiae bub3 mutant strain, at 50.0 µM, hits give high values
Procedure, shortened: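 Readout: yeast growth inhibition, expressed relative to vehicle-only wells. The test organism is a mutant strain from a panel with lesions in DNA repair or checkpoint genes.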

[6] = NCI Yeast Anticancer Drug Screen. Data for the mlh1 rad18 strain (AID 175); settings: S. cerevisiae mlh1 rad18 strain growth inhibition; at 50.0 µM; hits give high values
Procedure, shortened: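 Growth inhibition of the yeast strain was measured after compound exposure and expressed relative to vehicle-treated controls. The strain carries defined defects in DNA damage repair.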

Measured: growth inhibition

Brc1cc2c(cc1C1SCCS1)OCO2
inactive: [1] 49.5% | [2] 20.4% | [3] 58.5% | [4] 18.6% | [5] 28.3% | [6] 34.6%

NC(=O)c1cccnc1
inactive: [1] 15.1% | [2] -41.4% | [3] 5.1% | [4] -27.2% | [5] -12.9% | [6] 9.95%

O=C1OCc2nc3c(c(-c4ccccc4C(F)(F)F)c21)C(=O)OC3
inactive: [1] -40.1% | [2] -66.6% | [3] -59.3% | [4] -0.85% | [5] -35.4% | [6] -39%

O=[N+]([O-])c1ccc(N/N=C(/c2ccc(Cl)cc2)c2ccccc2Cl)c([N+](=O)[O-])c1
inactive: [1] -15.8% | [2] 1.2% | [3] -6.25% | [4] -16.8% | [5] 3.35% | [6] 21.4%

Cc1ccc(NC(=O)NCCCCCCNC(=O)Nc2ccc(C)cc2)cc1
inactive: [1] -7.05% | [2] -13% | [3] -7.95% | [4] -9.05% | [5] -14.4% | [6] -17.9%

COC1C(=O)CCC2(CO2)C1(O)C1(C)OC1CC=C(C)C (stereo unspecified)
inactive: [1] -22.9% | [2] -34.4% | [3] -31.6% | [4] -5.2% | [5] -28.2% | [6] -25.8%

Cc1cc2c(cc1C)[n+](=O)c(C(=O)C/C(=N/OCCCc1ccccc1)C(=O)Nc1cc(Cl)ccc1Cl)c(C)n2[O-]
inactive: [1] -35.1% | [2] 1.8% | [3] -7.2% | [4] 19.2% | [5] 9.1% | [6] -10.3%

O=C(O)Cc1cc(CC(=O)O)cc(CC(=O)O)c1
inactive: [1] -3.8% | [2] -18.8% | [3] 6.05% | [4] 5.2% | [5] 1.6% | [6] -17.9%

C#CCOCCCC(=O)O
inactive: [1] 6.95% | [2] -8.2% | [3] 0.6% | [4] 0.3% | [5] 16.2% | [6] 11.7%

Oc1cc2nc3ccccc3nc2c2ccc(Br)cc12
inactive: [1] -12.8% | [2] -7.45% | [3] 7.7% | [4] -44.6% | [5] -17.7% | [6] -14.1%

C=C(C)c1nc(N)nc(-c2cccc(-c3nc(N)nc(C(=C)C)n3)c2)n1
inactive: [1] -8.2% | [2] -8.35% | [3] 0.2% | [4] -67.6% | [5] -11% | [6] -0.8%

CCOc1ccc(C(C)c2cc3c(cc2OCCO)OCO3)cc1 (stereo unspecified)
inactive: [1] 28.6% | [2] 29.2% | [3] 69% | [4] 59.9% | [5] -29.6% | [6] 68.5%

N#Cc1nccc2ccccc12
inactive: [1] 12.2% | [2] -13.3% | [3] -13.1% | [4] -29.1% | [5] -1.4% | [6] -13.4%

CCCCCCCCCCCCCCCCCC(=O)OCC1OC(OC2(OC(=O)CCCCCCCCCCCCCCCCC)OC(COC(=O)CCCCCCCCCCCCCCCCC)C(OC(=O)CCCCCCCCCCCCCCCCC)C2OC(=O)CCCCCCCCCCCCCCCCC)C(OC(=O)CCCCCCCCCCCCCCCCC)C(OC(=O)CCCCCCCCCCCCCCCCC)C1OC(=O)CCCCCCCCCCCCCCCCC (stereo unspecified)
inactive: [1] 17.2% | [2] 6% | [3] 25.4% | [4] -2.75% | [5] 17.9% | [6] 23.8%

Cc1ncc(CSCC(=O)O)c(N)n1
inactive: [1] 3.5% | [2] -16.1% | [3] -5.05% | [4] -9.05% | [5] -8.7% | [6] -8.55%

CCN(c1ccccc1)S(=O)(=O)c1ccccc1N
inactive: [1] -0.75% | [2] -13.2% | [3] 10.7% | [4] 14.4% | [5] -3.6% | [6] -0.4%

CCCC(=O)OCc1ccccc1
inactive: [1] 14.4% | [2] 11.9% | [3] -6.9% | [4] -15.8% | [5] -5.15% | [6] -7.85%

N#CCCN(CCC#N)c1ccc(/C=C2\N=C(c3cc([N+](=O)[O-])ccc3Cl)OC2=O)cc1
inactive: [1] -8.15% | [2] 13.9% | [3] -16.4% | [4] 25% | [5] 4.85% | [6] -7.15%

CCOP(=Nc1ccccc1)(OCC)OCC
inactive: [1] 4.1% | [2] 5.85% | [3] -3.9% | [4] -5% | [5] 1.75% | [6] 9.4%

COc1ccc(CC2c3cc(OC)c(OC)cc3CCN2C(=O)OCc2ccccc2)cc1OC (stereo unspecified)
inactive: [1] 25.3% | [2] -4.1% | [3] 2.35% | [4] 19.6% | [5] 8.65% | [6] 12.1%

CCOC(OCC)C(=O)NNC(C)C
inactive: [1] 15.4% | [2] -7.85% | [3] -2.15% | [4] -39.9% | [5] 10% | [6] -13.9%
